# RXFP1 antag = qHTS Assay for Antagonists of the Relaxin Receptor RXFP1 | Relaxin receptor 1 (Homo sapiens), Q9HBX9 | activity change, negative = inhibition, % at 57.5 µM | HEK293-RXFP1, relaxin-stimulated cAMP HTRF, 30 min; active compounds read low | 350,000 tested, 0.59% active;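 active = activity change of -60% or lower, but not beyond a set lower limit; inconclusive = change between -60% and -40%, or beyond the set limit; inactive = change above -40%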; note: % is set by controls: 0 for no effect and ±100 for the full control effect
# Target sequence (Q9HBX9 whole entry, looked up): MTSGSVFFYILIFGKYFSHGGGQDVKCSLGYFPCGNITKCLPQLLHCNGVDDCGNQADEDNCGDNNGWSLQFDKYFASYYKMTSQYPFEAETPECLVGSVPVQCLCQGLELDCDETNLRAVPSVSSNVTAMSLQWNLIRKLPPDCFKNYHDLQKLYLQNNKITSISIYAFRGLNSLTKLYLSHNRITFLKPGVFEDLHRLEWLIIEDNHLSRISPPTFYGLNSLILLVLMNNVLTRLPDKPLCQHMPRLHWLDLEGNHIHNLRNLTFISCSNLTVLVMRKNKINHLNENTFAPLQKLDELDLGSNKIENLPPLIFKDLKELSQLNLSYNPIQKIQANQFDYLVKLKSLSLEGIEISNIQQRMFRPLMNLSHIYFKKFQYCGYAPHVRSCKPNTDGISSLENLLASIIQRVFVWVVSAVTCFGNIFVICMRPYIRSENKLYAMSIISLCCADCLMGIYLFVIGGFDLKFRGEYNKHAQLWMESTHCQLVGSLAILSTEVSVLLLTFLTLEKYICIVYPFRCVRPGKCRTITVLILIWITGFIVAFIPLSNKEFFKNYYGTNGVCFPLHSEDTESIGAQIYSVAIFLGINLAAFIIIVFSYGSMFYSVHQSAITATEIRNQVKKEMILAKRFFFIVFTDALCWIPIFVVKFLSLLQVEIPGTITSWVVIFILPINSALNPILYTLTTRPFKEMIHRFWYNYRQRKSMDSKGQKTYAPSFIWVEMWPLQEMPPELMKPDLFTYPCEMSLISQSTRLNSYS
# ERG Ets-DNA blk = qHTS for Small Molecule Inhibitors of the ERG Ets/DNA interaction; Potency, µM (doses to about 76.9 µM), inactives show at the top dose FP activity, negative = inhibition, actives largely listed as inhibitors; fluorescence polarization, His-ERG Ets domain / labelled DNA; Transcriptional regulator ERG (Homo sapiens), P11308; AID 624246, 2012; 370,000 tested, 0.028% active; active = well fitted inhibition curve with a large enough effect in the polarisation, with a control signal flat; inconclusive = small, poorly fitted or top-dose-only effect, or effect the other way, or a change in a side signal; inactive = no such curve, though single readings can be large or run the other way; the % refers to the polarisation;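 note: polarization taken with two DNA probes labelled with fluorescein and Texas red; potency is the fitted concentration of half-maximal effect; % of control where 0% means no effect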
#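 His-tagged ERG Ets domain (1 uM in the protein solution; 300mM KCl, 50mM Tris-HCl, 1mM EDTA, 1mM DTT, pH 7.5) received compound, then a probe mix of 5 nM fluorescein-DNA and 100nM Texas-615-DNA. Fluorescence polarization was read for both dyes.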
# miR-21 reporter = qHTS Assay for Modulators of miRNAs and/orActivators of miR-21 | HeLa miR-21 FLuc reporter, luciferase, 48 h | Potency, µM (doses to about 38.3 µM), for inactives: at the top dose activity change, positive = activation, usual class: activators | 340,000 tested, under 10 active | AID 2288, 2010;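 note: % of control where 0% means no effect; miR-21 action dims this reporter so a rising signal means less miR-21 action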
#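 Luminescence from a firefly luciferase reporter carrying a miR-21 binding site downstream, stably expressed under a CMV promoter in HeLa cells that make miR-21 endogenously, reports miRNA modulation after 48 h compound exposure up to approximately 40uM final.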
# Mito fusion act = qHTS Assay for Small Molecule Inhibitors of Mitochondrial Division or Activators of Mitochondrial Fusion. 320,000 tested, 0.23% active. S. cerevisiae fusion-defective mutant growth rescue, CellTiterGlo 48 h. Potency, µM (series often up to 46.1 µM), for inactives: at the top dose growth rescue (activation), usual class: activators; note: potency is the fitted concentration of half-maximal effect; % of control where 0% means no effect; nearly all actives have a fitted effect of over 45% in size
#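 S. cerevisiae fusion-defective temperature-sensitive mutants (e.g. fzo1-1, mgm1-5) grown 48 h at 37C in YPEG (ethanol/glycerol non-fermentable) medium with 23 nl compound per well; growth rescue read as CellTiterGlo luminescence.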
# RXFP1 agonist = qHTS Assay for Agonists of the Relaxin Receptor RXFP1. HEK293T-RXFP1 cAMP TR-FRET, 30 min; response scale: percent of porcine relaxin response, buffer zero. 370,000 tested, 0.3% active. Potency, µM (highest dose often 57.5 µM), inactives show at the highest dose activation, usual class: activators; note: potency is the fitted concentration of half-maximal effect; % is set by controls: 0 for no effect and ±100 for the full control effect; nearly all actives have a fitted effect of over 60% in size
#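 HEK293 cells stably expressing RXFP1, treated 30 min at 37C with compounds plus PDE4 inhibitor Ro 20174; cAMP measured by HTRF TR-FRET. Normalized to buffer and 29 nM porcine relaxin; EC50 by Hill fit.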
# ASM inhibitor = Inhibitors of Secretory Acid Sphingomyelinase (S-ASM): qHTS; Sphingomyelin phosphodiesterase (Homo sapiens), P17405; placental ASM, HMU-PC fluorogenic substrate, 60 min; Potency, µM (top dose mostly 57.5 µM), without a hit: at the highest dose activity change, negative = inhibition, hits mostly inhibitors; 340,000 tested, 0.006% active; AID 504937, 2011; note: potency is the fitted concentration of half-maximal effect
#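 Human placenta-derived ASM preincubated with compound 10 min at room temperature, then reacted with 9 uM (final) fluorogenic HMU-PC substrate for 60 min at 37 C. Stop solution raises pH to 10; fluorescence read at Ex 386/Em 447 nm.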
# * = called active by the depositor; i = inactive; u = inconclusive; x = no result given; ! = not active in a repeat. An excerpt weighted towards active compounds, which were near 0.72% of everything screened. Unless noted, calls come from the whole dose curve; as a rule, active = well fitted curve in the direction sought with a large enough effect; inconclusive = small, poorly fitted or top-dose-only effect, or another doubt; inactive = no such curve, though single readings can be large; an effect the other way counts as inactive or inconclusive.
SMILES,RXFP1 antag,ERG Ets-DNA blk,miR-21 reporter,Mito fusion act,RXFP1 agonist,ASM inhibitor
O=C(CSc1nc(-c2ccc(F)cc2)[nH]c1-c1ccc(F)cc1)Nc1ccc2c(c1)OCCO2,u,-1%,u,x,2%,x
CC(=O)Nc1cccc(C(=O)OCc2ccc([N+](=O)[O-])cc2)c1,-1,7%,-9%,3%,0%,-4%
Cc1ccc(N(Cc2ccccc2)C(=O)CN2C(=O)NC3(CCCC3)C2=O)cc1,-1,11%,-2%,3%,0%,-6%
COc1ccc(C2CC(c3cccs3)=NN2c2ccc(C=O)cc2)cc1 (stereo unspecified),1,x,-18%,22µM*,5%,i
COc1ccc(OC)c(NC(=O)CSc2nc3n[nH]c(C)c3c(=N)n2-c2cccc(Cl)c2C)c1,6,2%,3%,6.3µM*,1%,-17%
CCOC(=O)c1cc(-c2ccc(N3CCOCC3)cc2)nn1-c1ccc(F)cc1F,8,8%,9%,16%,0%,28µM*
COc1ccc(N(CC(=O)Nc2ccc(F)c(F)c2)S(=O)(=O)c2c(C)n[nH]c2C)cc1,-86*,-3%,0%,-3%,-2%,3%
Cc1ccc(-n2c(=S)[nH]c3sc4c(c3c2=O)CCC4)cc1,-1,-3%,-7%,20%,13µM*,-1%
O=S(=O)(c1ccc2c(c1)OCO2)N1CCN(c2nnnn2-c2ccccc2)CC1,11,-8%,-4%,5µM*,-4%,3%
O=C(C#Cc1ccccc1)c1ccc([N+](=O)[O-])cc1,-61*,3%,6%,-4%,-1%,-3%
CCOc1ccc2nc(N3CCN(C(=O)CS(=O)(=O)c4ccc(F)cc4)CC3)sc2c1,-34,-4%,13%,x,-1%,x
COc1ccc(OC)c(NC(=O)CSc2nnc(-c3cnccn3)n2C)c1,24,5%,4%,-2%,1%,-1%
COc1ccc(OCC(O)CN(CCO)CC(O)Cn2ccc3ccccc32)cc1 (stereo unspecified),-64*,7%,1%,-1%,1%,-1%
COc1ccccc1CNC(=O)c1nnn(CC(=O)Nc2c(C)cccc2C)c1N,6,-1%,2%,x,-4%,x
O=C(CSc1nc2ccccc2o1)N1c2ccccc2Sc2ccccc21,-31,2%,1%,13µM*,5%,-8%
Cc1nc(SCc2nc3ccccc3[nH]2)c2oc3ccccc3c2n1,-10,0%,-25%,2%,8%,u
Cc1ccc(C)c(/C=C/C(=O)c2ccccc(=O)c2O)c1,u,1%,u,u,-1%,0%
CCN[C@@H]1C[C@H](N)[C@@H](OC2OC(CN)=CCC2N)[C@H](O)[C@H]1O[C@H]1OC[C@](C)(O)[C@H](NC)[C@H]1O (stereo partly specified),15,x,x,x,x,x
O=C(O)C1=CC(=C(c2ccc(O)c(C(=O)O)c2)c2ccc(O)c(C(=O)O)c2)C=CC1=O,x,x,x,13µM*,1%,x
CCc1ccccc1-n1c(SCC(=O)Nc2ccc(C)cc2)nc2n[nH]c(C)c2c1=N,-87*,-12%,15%,x,7%,x
Cc1c(Cl)cccc1-n1c(SCC(=O)NCc2ccccc2)nc2n[nH]c(C)c2c1=N,u,7%,6%,x,2%,x
CC(C)N1C(=O)S/C(=C/c2ccc3c(c2)n(C)c(=O)n3C)C1=O,1,-8%,-7%,-2%,8%,5%
CN(Cc1ccccc1F)c1nc(-c2cccnc2)nc2ccccc12,-67*,7%,-5%,26%,-3%,-4%
Cc1ccccc1-c1nc(CS(=O)(=O)CC(=O)NC2CC2)c(C)o1,-78*,3%,-5%,-2%,0%,-2%
COc1cc2ncnc(Nc3cccc(Cl)c3)c2cc1OC,x,x,6%,3.3µM*!,5%,x
SMILES,RXFP1 antag,ERG Ets-DNA blk,miR-21 reporter,Mito fusion act,RXFP1 agonist,ASM inhibitor
O=C(CCS(=O)(=O)c1ccc(Br)cc1)NCc1ccc(F)cc1,0,1%,-1%,25%,-1%,3%
COc1ccc(N=Cc2cc(Cc3ccccc3Cl)cc([N+](=O)[O-])c2O)cc1OC,-10,-17%,-3%,8%,1%,-7%
Clc1ccccc1C(c1ccccc1)(c1ccccc1)n1ccnc1,-94*,-8%,u,0.52µM*!,1%,6%
COc1ccc(-c2nc3nc(C)cc(Nc4cccc(C(F)(F)F)c4)n3n2)cc1,-2,1%,-1%,-11%,32µM*,x
O=C(Cn1c(=O)nc(-c2ccccc2)c2cc(Cl)ccc21)N1CCN(c2ccccc2F)CC1,22,1%,-3%,x,-2%,x
Clc1ccc(-c2nc(N3CCCCC3)nc3ccccc23)cc1,-17,-3%,-9%,35µM*,1%,52%
O=c1ccc2c(OCCCCc3ccccc3)c3ccoc3cc2o1,x,x,x,5.2µM*,x,x
COc1ccc(C(C)=O)cc1CSc1nnc(Nc2ccccc2C)s1,x,19%,-7%,u,0%,-7%
Cc1ccc(-c2cn(-c3cccc(Cl)c3)c(S(=O)(=O)CC(=O)Nc3ccccc3F)n2)cc1,-64*,-10%,-25%,x,4%,x
COC(=O)c1c(-c2ccccc2)c(-c2ccccc2)nn(C)c1=O,2,7%,8%,5%,-1%,0%
COc1ccc2c(C(=S)N(C)CC(=O)O)cccc2c1C(F)(F)F,-3,x,x,x,x,x
O=C(C#Cc1ccccc1)c1ccccc1,-107*,x,x,x,x,x
Cc1cc(N/N=C/c2ccc(O)c(C)c2O)nc(-c2ccccc2O)n1,-72*,14%,u,13%,0%,-2%
CCc1ccc(NC(=O)CSc2nc3n[nH]c(C)c3c(=N)n2-c2ccccc2C)cc1,-19,-19%,7%,x,16%,x
Cc1ccccc1OCC(O)CNC1CCC(NCC(O)COc2ccccc2C)CC1 (stereo unspecified),-101*,1%,u,-21%,0%,5%
O=C(CN1C(=O)CCC1=O)Nc1nc(-c2ccc(Oc3ccccc3)cc2)cs1,-70*,5%,-5%,-2%,0%,u
N#Cc1c2n(c3c(N)ncnc13)CCCCC2,4,-10%,-24%,1%,18µM*,2%
CCOC(=O)CC(NS(=O)(=O)c1cc(-c2cc(C)no2)ccc1C)c1ccc(C)cc1 (stereo unspecified),x,2%,5%,x,0%,x

# From PubChem BioAssay
